Bioassay records as filed in PubChem BioAssay.
The list is not random: actives were taken first. Their share in the collection is about 8.8%.
HT1080-NT tox: kills 2HG-producing HT-1080-NT fibrosarcoma cells. HT-1080-NT fibrosarcoma viability, CellTiter-Glo ATP luminescence, 48 h. Potency, µM (doses to about 46.1 µM), usual class: cytotoxic. 360,000 compounds, 1.6% hits;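 further: NT is the 2HG producing partner of a matched IDH1 knockdown line; nearly all actives have a fitted effect of over 55% in size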
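Viability by CellTiter-Glo luminescence after 48 h compound exposure at 37C of HT-1080-NT cells (750/well, RPMI, 5% FBS). % activity scaled between DMSO wells and medium-only wells, then curve-fitted and categorized by curve class.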
KB-V1 cytotox: KB-V1 MDR subline cytotoxicity; KB-V1 MDR cells viability, CellTiter-Glo, 72 h; Potency, µM (series often up to 46.1 µM), usual class: cytotoxic; 400,000 compounds, 3.4% hits; AID 1347076; further: nearly all actives have a fitted effect of over 60% in size
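KB-V1 cells (P-gp-expressing MDR subline of KB-3-1) in phenol-red-free DMEM with 10% FBS were exposed to library compounds over a concentration series for 72 h at 37 degrees C. Viability read by CellTiter-Glo luminescence; concentration-effect curves fitted after normalization.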
IL1B secr inh: blocks inflammasome-driven IL-1 beta release. 360,000 compounds, 4.7% hits. THP-1 LPS/ATP IL-1B secretion, AlphaLISA, 16 h; hits give low values. activity change, % at 57.5 µM; in the data active means activity change below about -50%; inconclusive means mostly about -30% to -49%
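Secreted IL-1B measured by AlphaLISA bead assay after 16 h compound exposure of THP-1 cells; compounds (final up to 57.5 uM) added 1 h before LPS (250 ng/mL) and ATP (1.25 mM) stimulation; lower signal means less secretion.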
KB-3-1 tox: kills parental KB-3-1 adenocarcinoma cells; 400,000 compounds, 1.4% hits; Potency, µM (top dose mostly 46.1 µM), hits mostly cytotoxic; AID 1347075; KB-3-1 viability, CellTiter-Glo ATP luminescence, 72 h; further: nearly all actives have a fitted effect of over 60% in size
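KB-3-1 parental drug-naive adenocarcinoma cells in DMEM/10% FBS, incubated 72 h at 37 C with pin-transferred compounds across a concentration series. Viability by CellTiter-Glo luminescence; concentration-response curves fitted after normalization.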
HT1080 IDH1KD tx: kills HT-1080 cells with IDH1 knockdown. HT-1080 IDH1 knockdown viability, ATP luminescence, 48 h. AID 686971. 360,000 compounds, 2% hits. Potency, µM (highest dose often 46.1 µM), actives largely listed as cytotoxic
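In this qHTS, HT-1080 cells depleted of IDH1 are exposed for 48 h at 37 °C to compound titrations. Toxicity is scored from CellTiter-Glo luminescence, with DMSO as full viability and medium alone as none.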
Large screens that a line does not name were inactive. Unless noted, the call rests on the fitted dose curve; in most records, active means well fitted curve in the direction sought with a large enough effect; inconclusive means small, poorly fitted or top-dose-only effect, or another doubt; inactive means no such curve, though single readings can be large; an effect the other way counts as inactive or inconclusive.

C=CCN(c1ccccc1)S(=O)(=O)c1cccc(C(=O)NCC(c2ccc(OC)cc2)N2CCCCC2)c1 (stereo not drawn)	KB-V1 cytotox inconclusive, IL1B secr inh -66, KB-3-1 tox inconclusive
O=C(CN1CCN(c2ccccc2)CC1)NC(=O)NCc1ccco1	KB-V1 cytotox inconclusive
Cc1ccc(CN2C(=O)C(C)Nc3ncnc(N4CCOCC4)c32)cc1 (stereo not drawn)	none
N#C/C(=C\c1cccn1-c1ccccc1)C(=O)NC1CCCCC1	KB-V1 cytotox 4.61µM, KB-3-1 tox 5.8µM
CC(C)(C)c1nc(SCC(=O)NNC(=O)c2ccccc2)c2ccccc2n1	HT1080-NT tox inconclusive, KB-V1 cytotox inconclusive, IL1B secr inh -91, HT1080 IDH1KD tx inconclusive
COc1ccc(-n2cc(CNC3CCN(C)CC3)c(-c3cccc(F)c3)n2)cc1	HT1080-NT tox 20.6µM, IL1B secr inh -62.8, KB-3-1 tox inconclusive, HT1080 IDH1KD tx 20.6µM
O=C(Nc1ccn(Cc2ccccc2F)n1)c1ccc(COc2ccccc2Cl)cc1	KB-V1 cytotox 2.6µM, KB-3-1 tox inconclusive, HT1080 IDH1KD tx inconclusive
COc1ccc(CNCC(O)(c2ccc(F)cc2)c2ccc(F)cc2)cc1	HT1080-NT tox inconclusive, IL1B secr inh -89, HT1080 IDH1KD tx inconclusive
CC(=O)c1c(C)n([O-])c2cc(F)c(F)cc2[n+]1=O	HT1080-NT tox inconclusive, KB-V1 cytotox inconclusive, IL1B secr inh -100, KB-3-1 tox 16µM, HT1080 IDH1KD tx inconclusive
O=C(NC1CCCCC1)C(c1ccncc1)N(Cc1ccc(F)cc1)C(=O)c1ccccn1 (stereo not drawn)	KB-V1 cytotox inconclusive
CC(=O)c1cnc(Oc2cc(Cl)ccc2Cl)nc1C	none
Cc1onc(-c2ccccc2)c1C(=O)Nc1ccccc1N1CCOCC1	KB-V1 cytotox 13µM
Cc1[nH]c2ccc(C(=O)OC(C)C(=O)N(C)c3ccccc3)cc2c1C (stereo not drawn)	KB-V1 cytotox inconclusive
CCCCN(C=O)c1c(CC)nc2ccc(C(=O)NCc3cccs3)cn12	none
CCc1c(C)[nH]c2ccccc2c1=O	none
Cc1nn(CCCC(=O)NCc2ccc(F)cc2)c(=O)c2c1sc1ccccc12	none (no result: HT1080-NT tox, IL1B secr inh, HT1080 IDH1KD tx)
COc1cc(N/C(N)=N/c2nc(C)cc(C)n2)c(OC)cc1Cl	IL1B secr inh inconclusive
Cc1cnc(NC(=O)CN(C)S(=O)(=O)c2ccc(Cl)cc2)s1	HT1080-NT tox inconclusive, HT1080 IDH1KD tx inconclusive
CCCCCCOc1ccc(/C(C)=N/NC2=NCCN2)cc1	IL1B secr inh -55.7
C=C(C)c1nc(Oc2ccccc2)nc(Oc2ccccc2)n1	HT1080-NT tox inconclusive, IL1B secr inh -100, KB-3-1 tox inconclusive, HT1080 IDH1KD tx inconclusive
COCC1CCN(Cc2cn(Cc3ccccc3)nc2-c2cc3ccccc3o2)CC1	IL1B secr inh -61.5, HT1080 IDH1KD tx inconclusive
CC(=O)Nc1cccc(-c2cc(C)c3cc4c(cc3n2)OCO4)c1	IL1B secr inh -50.9
OC(CNCc1ccccc1F)(c1ccc(F)cc1)c1ccc(F)cc1	KB-V1 cytotox inconclusive, IL1B secr inh -80
Cc1ccc(CNS(=O)(=O)c2ccc(-n3cnnn3)c(C)c2)cc1	none
Cc1ccc(-c2n[nH]c(=S)n2C)cc1	KB-V1 cytotox 16.4µM, KB-3-1 tox inconclusive
O=C(NCCNc1ccc(Cl)cc1[N+](=O)[O-])c1cccnc1	KB-V1 cytotox inconclusive, HT1080 IDH1KD tx inconclusive
O=C(CSC1=Nc2ccccc2C2=NC(Cc3ccccc3)C(=O)N12)Nc1ccccc1F (stereo not drawn)	none (no result: HT1080-NT tox, IL1B secr inh, HT1080 IDH1KD tx)
COc1cccc(OC)c1C(=O)Nc1cc(C)nn1-c1nc2ccccc2[nH]1	KB-V1 cytotox 3.3µM, KB-3-1 tox 15µM
COc1ccc(-c2nnc(NC(=O)C3=COCCO3)o2)cc1	none
CCN1/C(=C/c2ccc3cc(C)ccc3[n+]2CC)Sc2ccccc21	HT1080-NT tox 5.8µM, IL1B secr inh -99.9, KB-3-1 tox 1.64µM, HT1080 IDH1KD tx 11.6µM
COCCn1c(-c2ccc(OC)cc2)cnc1SCC(=O)Nc1cccc2ccccc12	KB-V1 cytotox 7.3µM, HT1080 IDH1KD tx inconclusive
Cc1coc2c(C)c3oc(=O)c(CCC(=O)NCCCn4ccnc4)c(C)c3cc12	IL1B secr inh inconclusive
CCN1CCN(C(c2cccs2)C(C)NC(=O)c2ccccc2OC)CC1 (stereo not drawn)	none
Cc1ccc(-c2nnn(CC(=O)N(Cc3cccs3)C(C(=O)NC3CCCC3)c3ccncc3)n2)cc1 (stereo not drawn)	HT1080-NT tox 16µM, HT1080 IDH1KD tx inconclusive
Cc1ccc(C(=O)Nc2cccc(C(=O)NCc3ccco3)c2)cc1	KB-3-1 tox 3.3µM, HT1080 IDH1KD tx inconclusive
CN1CCN(c2nc3c(c(=O)[nH]c(=O)n3C)n2Cc2ccccc2)CC1	none
Cc1cccc(C)c1OC(=O)CN1C(=O)c2ccccc2C1=O	KB-V1 cytotox inconclusive
O=S(=O)(NCCN1CCOCC1)c1ccc2c(c1)OCCO2	IL1B secr inh -74
Cc1noc(C)c1C(=O)Nc1ccccc1N1CCOCC1	none
CCOCCn1c(CN2CCN(c3cccc(Cl)c3)CC2)nc2c1c(=O)n(C)c(=O)n2C	none
CCOC(=O)N1CCC(Nc2nc3ccccc3n3nnnc23)CC1	KB-V1 cytotox 2.3µM
COc1cccc(CNC(=O)[C@@H]2CCCN2C(=O)[C@@H]2CCCN2C(=O)c2cccc(OC)c2)c1	KB-V1 cytotox inconclusive, KB-3-1 tox inconclusive
CN(Cc1ccccc1)c1nc2c(c(=O)[nH]c(=O)n2C)n1CCCSc1ncccn1	KB-V1 cytotox 2.59µM, KB-3-1 tox inconclusive
CCN(CC(=O)Nc1ccc(C(C)=O)cc1)CC(=O)Nc1cccc(OC)c1	KB-V1 cytotox inconclusive
CCCCc1ccc(N/C(N)=N/c2nc(C)cc(C)n2)cc1	HT1080-NT tox 32.6µM, KB-V1 cytotox 6.51µM, KB-3-1 tox inconclusive, HT1080 IDH1KD tx 20.6µM (no result: IL1B secr inh)
O=C(Nc1ccccc1N1CCN(C(=O)c2ccccc2)CC1)c1ccc([N+](=O)[O-])o1	HT1080-NT tox inconclusive, KB-V1 cytotox inconclusive, KB-3-1 tox inconclusive, HT1080 IDH1KD tx 16µM
O=C(c1ccc(Br)o1)N1CCN(C/C=C/c2ccccc2)CC1	none
COC(=O)Cn1cc(C(=O)C(C)(C)C)c2ccccc21	IL1B secr inh -74
COC(=O)c1ccc2nc(C)cc(Nc3cccc(Cl)c3C)c2c1	none (no result: HT1080-NT tox, IL1B secr inh, HT1080 IDH1KD tx)
COc1ccc(-n2c(SC(C)C(=O)Nc3ncc(Cl)cc3Cl)nc3ccccc32)cc1 (stereo not drawn)	HT1080-NT tox inconclusive, KB-V1 cytotox 2.1µM, KB-3-1 tox 21µM, HT1080 IDH1KD tx inconclusive
CN(CC(=O)Nc1ccncc1)S(=O)(=O)c1ccc(Br)cc1	KB-V1 cytotox 21µM
Cc1noc(C)c1COC(=O)c1cccc(S(=O)(=O)N2CCCCCC2)c1	KB-V1 cytotox inconclusive, HT1080 IDH1KD tx 21µM
CCn1c(SCC(=O)c2[nH]c(C)c(C(C)=O)c2C)nnc1-c1ccccc1	KB-V1 cytotox inconclusive, HT1080 IDH1KD tx 16.4µM
